Screens: PubChem BioAssay, National Center for Advancing Translational Sciences (NCATS)
Only some compounds are listed: those with a hit (about 2.8% of all), similar ones and a draw of the others.
Giardia killer = kills Giardia lamblia; Giardia lamblia trophozoite viability; activity change, % at 7.66 µM, hits read low; actives 0.15% (n = 340,000); AID 540267; in the data active means activity change below about -80%; inconclusive means between about -30% and that limit;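 further: parasites exposed to compound for two days anaerobically before the ATP read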
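Luminescent ATP signal served as the viability read-out, measured 15-30 min after adding ATP detection reagent to trophozoites that had been incubated with compounds for 48 hrs at 37 deg C anaerobically at 100 cells/well.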
D3 antag = blocks the human D3 dopamine receptor; P35462; D3R cells, DiscoveRx beta-arrestin luminescence, antagonist mode; hits give low values; max response, negative = inhibition, %; actives 2.5% (n = 360,000); in the data active means max response below about -50%; inconclusive means no clear call, values can overlap the other calls
Target sequence (P35462 whole entry, looked up): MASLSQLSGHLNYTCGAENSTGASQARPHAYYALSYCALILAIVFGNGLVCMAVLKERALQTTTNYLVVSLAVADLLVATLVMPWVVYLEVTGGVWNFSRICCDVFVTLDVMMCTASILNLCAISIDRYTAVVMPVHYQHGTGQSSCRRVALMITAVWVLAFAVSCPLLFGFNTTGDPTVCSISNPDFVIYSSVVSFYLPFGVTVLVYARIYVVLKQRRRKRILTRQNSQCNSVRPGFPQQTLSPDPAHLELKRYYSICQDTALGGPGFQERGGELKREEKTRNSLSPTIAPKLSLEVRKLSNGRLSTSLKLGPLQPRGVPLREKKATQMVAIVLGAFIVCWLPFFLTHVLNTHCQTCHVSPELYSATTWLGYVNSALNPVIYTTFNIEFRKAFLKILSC
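Cells expressing the human receptor were seeded at 1500 cells/well, incubated overnight at 37 degrees C in 5% CO2, then exposed to library compounds with dopamine controls for 90 minutes at 37 degrees C before luminescent detection.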
DRD3 agonist = D3 dopamine receptor (human) agonism; D3R DiscoveRx beta-arrestin cells, luminescence, 90 min; max activation, %; actives 0.58% (n = 410,000); AID 652048; in the data active means max activation above about 30%
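Agonist mode: compounds and dopamine controls were applied to plated cells for 90 min at 37 degrees C after an overnight attachment at 1500 cells/well. Luminescent read-out followed 30 - 60 minutes at room temperature with DiscoveRx detection reagent.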
B2AR arrestin = recruits beta-arrestin to the human beta2-adrenergic receptor. Potency, µM (doses to about 46.1 µM), usual class: activators. actives 0.02% (n = 330,000). AID 492947. beta-arrestin recruitment to beta2AR, cell-based reporter; active means well fitted activation curve with a large enough effect; inconclusive means small, poorly fitted or top-dose-only effect; further: nearly all actives have a fitted effect of over 65% in size
Each line names hits and unclear results; the compound was inactive in the other large screens.

CCOC(=O)C1CCCN(Cc2cc(Br)ccc2OC)C1 (stereo unspecified)	D3 antag -60.4
c1ccc(Nc2nc(-c3ccccc3)c(-c3ccccc3)s2)cc1	none (no result: D3 antag, DRD3 agonist, B2AR arrestin)
CN1CCN(C(=O)CC23CC4CC(CC(C4)C2)C3)CC1	D3 antag -78
COC(=O)CN1C(=O)CSc2ccc(S(=O)(=O)Nc3c(C)cc(C)cc3C)cc21	none (no result: Giardia killer, D3 antag, B2AR arrestin)
Cc1ccc(C(=O)c2oc3ccccc3c2NC(=O)c2cc(=O)c3ccccc3o2)cc1	none (no result: Giardia killer, D3 antag, B2AR arrestin)
CCOc1ccc(C(=O)Nc2ccc(Cl)c(-c3nc4cc(C)cc(C)c4o3)c2)cc1	none (no result: Giardia killer, D3 antag, B2AR arrestin)
COc1cc(CNC(=O)CSCc2nc3cccnc3n2C2CCCCC2)cc(OC)c1OC	none (no result: Giardia killer, D3 antag, B2AR arrestin)
CCC(CO)Oc1cc(NCc2ccccc2)c2ncn(C(C)C)c2c1 (stereo unspecified)	DRD3 agonist 37
N=C(N)c1ccc(OCCCOc2ccc(C(=N)N)cc2Br)c(Br)c1	none (no result: Giardia killer, D3 antag, B2AR arrestin)
O=C(NCc1ccc(Cl)cc1)c1cc(S(=O)(=O)N2CCCCC2)c[nH]1	D3 antag -54
Cc1ccc(Nc2nc3ccccc3c3nncn23)cc1C	none (no result: Giardia killer, D3 antag, B2AR arrestin)
CCN1CCN(Cc2cccc(Oc3ccc(Cl)cc3)c2)CC1	D3 antag -63
COc1ccccc1-c1cc(C(=O)Nc2sc3c(c2C#N)CCC(C)C3)c2ccccc2n1 (stereo unspecified)	D3 antag -63
COc1cccc(/C=C/C(=O)NNC(=O)CCN2CCN(Cc3ccccc3)CC2)c1	D3 antag -53
Nn1c(-c2cccc(Br)c2)n[nH]c1=S	D3 antag -85
CCN(C(=O)C(=O)Nc1ccc2nc3n(c(=O)c2c1)CCCCC3)c1ccc(F)cc1	none (no result: Giardia killer, D3 antag, B2AR arrestin)
CCN(CC)c1nn2c(=O)c(C(=O)NCc3ccc(F)cc3)cnc2s1	none (no result: Giardia killer, D3 antag, B2AR arrestin)
CCOc1ccc(NC(=O)CCN2CCN(c3ccccc3F)CC2)cc1	D3 antag inconclusive
S=C(Nc1ccc2c(c1)OCO2)NC1CCN(Cc2ccccc2)CC1	D3 antag -65
Cc1ccc(C)c(N2CCN(Cc3nnnn3C3CCCCC3)CC2)c1	none
C(=C\c1ccccc1)/CN1CCN(C(c2cccc3ccccc23)c2nnnn2C2CCCC2)CC1 (stereo unspecified)	D3 antag -99.2 (no result: Giardia killer, B2AR arrestin)
COc1ccccc1-c1cc(C(=O)N/N=C/c2ccc(C)s2)c2ccccc2n1	none
C=CCNCCOc1ccccc1-c1ccccc1	D3 antag -64
CN(C)CCOc1ccccc1Cc1ccccc1	D3 antag -75
Cc1ccc(-c2ccc(/C=C(\C#N)C(N)=S)n2C)cc1	none
Cc1ccc(C(=O)N2CCN(CCNC(=O)C(=O)Nc3ccc(Cl)cc3)CC2)cc1	D3 antag -61
Cc1ccc(C(=O)N2CCN(CCNC(=O)C(=O)NC(C)C)CC2)cc1	none
O=C1c2ccccc2C(=O)N1Nc1ccc([N+](=O)[O-])cc1[N+](=O)[O-]	D3 antag -75
Cc1cc(Nc2ccccc2)nc(NCc2ccccc2)n1	D3 antag inconclusive
CCN(CC)S(=O)(=O)c1ccc(C(=O)NCCSc2c(-c3ccc(OC)cc3)[nH]c3ccccc23)cc1	none (no result: Giardia killer, D3 antag, B2AR arrestin)
Cc1ccc(S(=O)(=O)N2[C@@H](c3ccc(C(C)(C)C)cc3)C(C(=O)O)=CC[C@H]2c2ccc(Cl)cc2)cc1	none
Cc1ccccc1CN1CCN(C/C=C/c2ccccc2)CC1	D3 antag -192
CCOC(=O)C(=CNc1cc(OC)ccc1-n1cccc1)C(=O)OCC	DRD3 agonist 51
COCCNc1c([N+](=O)[O-])c(=O)n(-c2ccccc2)c2ccccc12	none
O=C(N/N=C(\c1ccccc1)c1ccccn1)c1cccc([N+](=O)[O-])c1	D3 antag -74
COc1ccccc1N1CCN(Cc2cccs2)CC1	D3 antag -82
Cc1cccc(NC(=O)N2CC(=O)Nc3sc4c(c3C2c2ccccc2)CCCC4)c1C (stereo unspecified)	none (no result: Giardia killer, D3 antag, B2AR arrestin)
CCC(Oc1ccccc1)C(=O)Nc1cc(-c2ccccc2F)nn1-c1ccccc1 (stereo unspecified)	none (no result: Giardia killer, D3 antag, B2AR arrestin)
N#Cc1cc(-c2ccc(Cl)cc2)cn(Cc2c(Cl)cccc2Cl)c1=O	D3 antag -50
CCCC(=O)Nc1sc(C(=O)OC)c(C)c1C(N)=O	D3 antag -125
O=C(Nc1nc(-c2ccccc2)cs1)c1cccc([N+](=O)[O-])c1	D3 antag -69
N/C(Cc1cccc2ccccc12)=N\OC(=O)c1cccs1	D3 antag -75.6
CCCCCc1cc(=O)oc2c(C(CCN3CCCC3)c3ccc4c(c3)OCO4)c(OC)cc(OC)c12 (stereo unspecified)	none (no result: D3 antag, DRD3 agonist, B2AR arrestin)
S=c1[nH]nc(-c2cccc(Br)c2)o1	none
CCOc1ccc(NC(=O)Cn2cnc3c(oc4ccccc43)c2=O)cc1	none (no result: Giardia killer, D3 antag, B2AR arrestin)
CC(=O)Nc1sc2c(c1CN1CCN(c3ccccn3)CC1)CCCC2	D3 antag -62
CCOC(=O)CC(NCc1ccc(OC)c(OCC)c1)c1ccc(C)cc1 (stereo unspecified)	D3 antag -51
O=C1/C(=C\c2ccco2)SC(=S)N1Cc1ccccc1	D3 antag inconclusive
O=S(=O)(c1ccccc1)N1CCN(C2CCN(Cc3ccccc3)CC2)CC1	D3 antag inconclusive
Cc1ccc2c(c1)C(=O)C(=O)N2CCCOc1ccccc1	D3 antag -50.2
COc1cccc(OC)c1OCCCNC1CCCC1	D3 antag -55
COC(=O)c1cc(CN2CCN(c3ccccc3C)CC2)ccc1O	D3 antag -80
O=C(NC1CCCCC1)C(c1ccnc2ccccc12)n1c(=O)c(-c2ccccc2)nc2ccccc21 (stereo unspecified)	D3 antag -68 (no result: Giardia killer, B2AR arrestin)
CCCc1c(C(=O)N/N=C(\C)c2ccccn2)nnn1-c1nonc1N	D3 antag -85 (no result: Giardia killer, B2AR arrestin)
CN1CCN(Cc2cccc(Oc3ccc(Cl)cc3)c2)CC1	D3 antag -52
COc1cc(CN2CCC(C(=O)N3CCN(c4ccccc4F)CC3)CC2)cc(OC)c1O	none
Cc1ccc(CNCCCSc2nc(C)cc(C)n2)cc1	D3 antag -92
N#CC(=C1C=C(Br)C(=NO)C=C1Cl)c1ccc(Cl)cc1	none (no result: Giardia killer, B2AR arrestin)
Cc1ccc([C@@H]2CC=C(C(=O)O)[C@H](c3ccc(C(C)(C)C)cc3)N2S(=O)(=O)c2ccc(C)cc2)cc1	DRD3 agonist 30.2
O=C(c1ccccc1)N1CCCc2ccccc21	none
CN1CCN(c2ccc(CNC(=O)C3(C)Cc4c(-c5ccccc5)ccnc4O3)cc2)CC1 (stereo unspecified)	D3 antag -62.3 (no result: Giardia killer, B2AR arrestin)
O=C(CNCc1ccc(Cl)cc1)Nc1ccc(C(=O)N2CCCCCC2)cc1	D3 antag -65
